Assay outcomes as filed in PubChem BioAssay.
Sampled rows, rich in hits. Any-hit rate of the full collection: about 3.3%.
INS-1E GSIS act: GLuc luminescence reporter in INS-1E cells, primary screen for activators of glucose-dependent secretion of insulin | INS-1E GLuc reporter insulin secretion, 2-3 h | actives 0.61% (n = 370,000) | activation, % at 16.6 µM;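 active means lowest replicate activation of at least 40%, so every replicate reaches that level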;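 further: 0% = median of neutral control wells and 100% = median of IBMX positive control wells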
FGF22 binding: binders of recombinant human FGF22 by thermal shift | Q9HCT0 | SYPRO orange fluorescence; percent of sucrose octasulfate shift, DMSO zero | activity (Tm shift, normalised), % at 9.99 µM | actives 1.5% (n = 340,000) | AID 651658;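 active means mean Tm shift, scaled 0 neutral to 100 positive control, at about 1.3% or above, every replicate too, limit read from the data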
Target sequence (Q9HCT0 whole entry, looked up): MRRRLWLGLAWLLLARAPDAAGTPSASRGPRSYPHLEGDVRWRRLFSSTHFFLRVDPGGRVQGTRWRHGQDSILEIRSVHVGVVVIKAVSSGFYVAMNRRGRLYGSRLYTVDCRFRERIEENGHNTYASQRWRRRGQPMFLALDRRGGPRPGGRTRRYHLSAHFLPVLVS
ERAP1 inh: blocks human ERAP1 aminopeptidase activity; inhibition, % at 10.7 µM; actives 0.15% (n = 340,000); AID 652197; Q9NZ08; recombinant ERAP1, Leu-AMC fluorescence, 60 min;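 active means mean replicate inhibition of at least 30%, or all replicates individually reaching that 30% level; inactive means mean below 30% and not every replicate reaching it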;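 further: 0% = neutral control wells and 100% = L-leucinethiol positive control wells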
Casp6 inh: blocks human caspase-6 cleavage activity | inhibition, % at 12.5 µM | purified caspase-6, Z-VEID-R110 cleavage fluorescence | actives 0.53% (n = 350,000) | AID 686996 | P55212;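 active means mean inhibition across replicates at least about 35%, with every replicate also reaching that limit, limit read from the data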;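 further: 0% = median of neutral control wells and 100% = no fluorescence left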
Target sequence (P55212 24-179 limits assumed): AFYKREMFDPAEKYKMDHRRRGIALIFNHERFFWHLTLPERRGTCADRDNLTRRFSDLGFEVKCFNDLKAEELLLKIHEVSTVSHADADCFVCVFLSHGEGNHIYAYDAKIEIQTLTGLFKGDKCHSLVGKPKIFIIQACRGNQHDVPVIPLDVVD
Target sequence (P55212 194-293 limits assumed): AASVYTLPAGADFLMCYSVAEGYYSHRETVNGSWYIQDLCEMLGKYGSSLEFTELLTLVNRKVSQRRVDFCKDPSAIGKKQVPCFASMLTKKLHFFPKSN
SIRT5 inh: blocks human SIRT5 desuccinylation of peptide; Q9NXA8; Purified SirT5, succinyl-peptide AMC, trypsin-coupled fluorescence; inhibition, % at 15 µM; actives 1.1% (n = 330,000); AID 652115; in the data active means inhibition above about 15%
An asterisk follows results filed as active; . = not tested or not shown.

SMILES	INS-1E GSIS act	FGF22 binding	ERAP1 inh	Casp6 inh	SIRT5 inh
C[C@@H]1CN([C@H](C)CO)C(=O)CCCn2cc(nn2)CO[C@@H]1CN(C)S(=O)(=O)c1ccccc1C#N	-1.2	-0.1	1.7	-2.4	-1.0
COc1ccc(CC(=O)NCC2CCCN(Cc3ccc(OC(F)(F)F)cc3)C2)cc1 (configuration not stated)	.	-0.2	-2.5	0.2	21.5*
C[C@H]1CN([C@@H](C)CO)S(=O)(=O)c2ccc(C3=CCCC3)cc2O[C@@H]1CN(C)S(=O)(=O)c1ccc(F)cc1	1.2	0.3	-2.1	-0.6	3.9
CCSc1nnc(CSc2ncccn2)n1C	12.2	43.5*	2.9	1.0	-3.2
COc1ccc2c3c([nH]c2c1)[C@H](CO)N(C(C)=O)CC31CCN(C(=O)Nc2ccccc2F)CC1	-13.1	-0.1	-0.1	-1.7	0.9
C/C(O)=C(/C=NCC(=O)O)C(=O)Nc1nccs1	4.8	43.0*	-1.3	-4.4	-6.2
CC(=O)C1CCC2C3CC=C4CC(SC(=N)N)CCC4(C)C3CCC12C (configuration not stated)	283.8*	-0.6	4.9	18.5	0.8
COc1ccc2[nH]c3c(NCCCN4CCCC4=O)ncnc3c2c1	47.7*	.	.	.	.
CCc1n[nH]c(=S)n1/N=C/C(C)=C\c1ccccc1	8.2	-0.3	1.4	0.8	-4.3
O=C(CCc1ccccc1)Nc1ccc(S(=O)(=O)Nc2nccs2)cc1	25.2	-0.1	1.8	2.2	-2.1
Cc1[nH][nH]c(=O)c1C=NCc1cccs1	17.6	42.8	-1.5	-0.5	0.9
CCCC(=O)N1CC2(C1)CN(C(=O)C1CCOCC1)[C@@H](CO)c1[nH]c3cc(OC)ccc3c12	11.6	-0.2	-2.3	1.8	1.4
Cc1ccc(S(=O)(=O)Nc2ccc3c(c2)C(=O)N([C@H](C)CO)C[C@H](C)[C@@H](CN(C)C(=O)c2ccncc2)OCCCC[C@@H](C)O3)cc1	9.5	0.1	.	.	.
COc1ccc(CC(=O)Oc2ccc(C)cc2C)cc1	5.3	0.0	0.6	-1.3	0.0
C[C@@H]1CN([C@H](C)CO)C(=O)Cc2cc(NS(=O)(=O)c3ccccc3)ccc2O[C@@H]1CN(C)C(=O)NC1CCCCC1	-9.6	-0.1	-2.8	2.9	-0.6
CC(=O)Oc1ccc(C2=Cc3ccc(OC(C)=O)cc3OC2C)cc1 (configuration not stated)	.	43.4*	2.6	-0.3	.
Cc1noc(C)c1S(=O)(=O)Nc1cccc2c1O[C@@H](CN(C)C(=O)NC(C)C)[C@@H](C)CN([C@@H](C)CO)C2=O	7.2	-0.2	2.5	1.9	0.4
O=C(COc1ccc(Cl)cc1)NCCS(=O)(=O)N1CCN(c2ccccc2F)CC1	40.6*	0.1	1.8	-4.1	0.4
C[C@@H]1CN([C@H](C)CO)C(=O)c2cc(NS(=O)(=O)c3cn(C)cn3)ccc2O[C@H]1CN(C)CC1CC1	8.9	0.3	-0.4	-1.5	12.9
C[C@@H]1CN([C@@H](C)CO)C(=O)Cc2cc(NS(=O)(=O)c3ccc(Cl)cc3)ccc2O[C@@H]1CN(C)CC1CCCCC1	-11.9	.	0.8	1.1	20.3*
C[C@H](CO)N1C[C@H](C)[C@@H](CN(C)C(=O)Nc2ccc(C(F)(F)F)cc2)Oc2ccc(NC(=O)Nc3ccc4c(c3)OCO4)cc2C1=O	-10.6	0.8	-3.6	0.9	9.0
CCCCc1nc(SCCN2CCOCC2)c2c(=O)n(C)c(=O)n(C)c2n1	-2.4	43.0*	1.8	-5.8	-1.8
CCC(CC)NC(=O)c1nn(Cc2ccccc2)c(=O)c2ccccc12	5.0	-0.2	0.5	-2.3	-2.1
CCOc1ccc(CCN2C(=O)C(=O)N([C@@H](CC(C)C)CN3CCC[C@H]3CN3C(=O)C(=O)NC[C@@H]3Cc3ccc(O)cc3)C[C@@H]2Cc2ccccc2)cc1	.	43.3*	-1.1	1.3	.
COCCNc1nc2ccccc2n2cnnc12	22.0	0.3	-4.5	2.9	17.2*
SMILES	INS-1E GSIS act	FGF22 binding	ERAP1 inh	Casp6 inh	SIRT5 inh
O=c1[nH]c(Nc2ccccn2)cc2ccccc12	-1.8	0.0	-3.0	90.4*	1.9
CN(C)CCCN(C(=O)c1ccco1)c1nc2ccc(F)cc2s1	11.4	0.0	14.8	1.9	18.6*
C[C@@H]1CN([C@H](C)CO)C(=O)Cc2cc(NC(=O)Nc3cccc4ccccc34)ccc2O[C@H]1CN(C)Cc1ccc2c(c1)OCO2	-28.5	-0.4	-4.9	4.4	16.5*
CC(=O)N(Cc1cccc(F)c1)C[C@H]1[C@@H](c2ccccc2)[C@@H](CO)N1C(C)=O	5.0	.	1.6	-0.3	28.1*
CC(=O)c1ccc(NC(=S)Nc2cccc3ccccc23)cc1	-3.0	0.0	-0.2	-4.7	-6.8
Cc1cccc(S(=O)(=O)N2CCCCN3[C@H](CO)[C@@H](c4ccc(-c5ccccc5)cc4)[C@H]3C2)c1	.	-0.7	-0.1	1.8	21.6*
COc1cnn(-c2ccc(Br)cc2)c(=O)c1SCc1ccccc1	-17.4	0.0	-0.9	0.4	28.3*
CC(C)NC(=O)Nc1ccc2c(c1)CC(=O)N([C@H](C)CO)C[C@@H](C)[C@H](CN(C)S(=O)(=O)c1ccc(Cl)cc1)O2	13.0	-0.6	1.0	4.1	2.1
O=S1(=O)CC(N2CCCCC2)CN1Cc1ccccc1 (configuration not stated)	23.2	-0.2	.	-8.2	-0.7
OC(COCc1ccc2c(c1)OCO2)CN1CCC(Cc2ccccc2)CC1 (configuration not stated)	-5.8	0.0	-0.2	0.1	-1.0
CCCN(C)C[C@H]1OCCCC[C@H](C)Oc2ccc(NC(=O)C3CCCCC3)cc2C(=O)N([C@H](C)CO)C[C@H]1C	-7.9	0.2	4.2	6.5	2.7
O=C(NC(=S)Nc1ccc(NC(=O)c2cccs2)cc1)c1ccco1	-2.9	.	.	.	.
N/C(=N\OC(=O)c1ccc(=O)n(Cc2ccc(Cl)cc2)c1)c1ccccn1	-1.2	-0.1	-3.9	6.8	-4.2
CCNC(=O)[C@H]1[C@H](CO)[C@H]2Cn3c(ccc(-c4ccccc4F)c3=O)[C@@H]1N2Cc1cccnc1	3.7	0.0	-1.8	5.1	-2.7
Cc1ccccc1NC(=O)COC(=O)c1ccc(S(C)(=O)=O)c([N+](=O)[O-])c1	4.6	0.1	-3.4	1.6	-4.8
C[C@H](CO)N1C[C@H](C)[C@H](CN(C)C(=O)NC2CCCCC2)OCCCC[C@H](C)Oc2ccc(NC(=O)Nc3cccc4ccccc34)cc2C1=O	15.6	-0.4	0.5	-0.1	11.1
COc1ccc(NC(=O)N(C)C[C@H]2Oc3ccc(NC(=O)Cn4cnnn4)cc3CC(=O)N([C@H](C)CO)C[C@@H]2C)cc1	-16.1	-0.3	0.2	0.6	2.5
O=C(Cc1cccs1)NNC(=O)c1ccccc1Cl	14.5	-0.2	-3.8	1.8	-2.7
N#C[C@H]1[C@@H](c2ccc(C3=CCCC3)cc2)[C@@H](CO)N1C(=O)c1ccccn1	2.6	-0.3	0.1	-11.1	-1.2
C[C@H](CO)N1C[C@H](C)[C@H](CN(C)Cc2ccc3c(c2)OCO3)Oc2ccc(NC(=O)c3ccncc3)cc2C1=O	8.0	0.3	-3.2	-2.4	-6.2
CCOC(=O)N1CCN(S(=O)(=O)c2ccc3c4c(cccc24)C(=O)N3)CC1	42.2*	0.0	-0.3	4.3	-2.2
